From the supplement of paper PMC3334620
The full ranking holds about 33,000 sequences; the median of “E-score (-0.5 to 0.5)” is about -0.054, and the highest 2% start at about 0.35. The sample as a whole holds a higher share of the highest values than the screen did.

Molecular target: T1, Stb5 (UniProt P38699)
T1 sequence: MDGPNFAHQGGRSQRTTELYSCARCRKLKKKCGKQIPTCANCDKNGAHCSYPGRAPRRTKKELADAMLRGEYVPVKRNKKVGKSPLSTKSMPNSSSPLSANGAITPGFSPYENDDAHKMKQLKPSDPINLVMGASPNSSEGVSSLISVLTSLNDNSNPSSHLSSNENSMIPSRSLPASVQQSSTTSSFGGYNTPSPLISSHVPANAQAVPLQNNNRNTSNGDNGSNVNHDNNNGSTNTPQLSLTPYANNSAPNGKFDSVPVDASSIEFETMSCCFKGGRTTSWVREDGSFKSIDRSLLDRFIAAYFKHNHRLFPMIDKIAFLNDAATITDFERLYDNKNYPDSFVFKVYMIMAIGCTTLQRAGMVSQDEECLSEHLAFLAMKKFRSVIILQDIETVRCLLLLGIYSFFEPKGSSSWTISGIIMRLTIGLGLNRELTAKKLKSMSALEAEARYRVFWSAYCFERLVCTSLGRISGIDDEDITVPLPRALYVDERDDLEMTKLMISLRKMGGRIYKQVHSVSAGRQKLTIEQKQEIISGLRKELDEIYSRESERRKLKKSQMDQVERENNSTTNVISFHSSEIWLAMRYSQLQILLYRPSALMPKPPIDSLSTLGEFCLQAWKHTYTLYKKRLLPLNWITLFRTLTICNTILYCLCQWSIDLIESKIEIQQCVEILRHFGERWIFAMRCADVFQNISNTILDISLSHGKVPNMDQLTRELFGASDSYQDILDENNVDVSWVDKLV
Assay: PBM E-score (8-mer binding enrichment) (E-score (-0.5 to 0.5)); higher = stronger / more preferred TF binding
Conditions: protein concentration: 200 nM; construct: GST-full length
How it was run: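 The E-score, a modified Wilcoxon-Mann-Whitney statistic, was computed by the Universal PBM Analysis Suite for every ungapped eight-base word pooled with its reverse complement. Scans behind it were normalised with masliner after bound GST-tagged yeast transcription factors were detected with fluorescent anti-GST. The proteins, at about 100-200 nM, had been applied to universal all-10-mer Agilent arrays made double-stranded by primer extension.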

Row | Sequence | PBM E-score
1 | ACGGTCAA | 0.126
2 | AATACTGC | -0.0596
3 | AAGTCCGT | 0.454
4 | ACCGCCCC | 0.367
5 | CCAGCGCG | -0.0713
6 | AAAACGTC | -0.179
7 | CGCCGGCA | 0.354
8 | AAGTAGGT | 0.00443
9 | ATTCCGGA | 0.115
10 | CCCGTTTA | 0.188
11 | AGGCGGTC | 0.258
12 | ACCCCGTG | 0.367
13 | ACCGGACG | 0.329
14 | AAGTGCCC | 0.0216
15 | ATCTACAT | -0.193
16 | CGTAGTAC | 0.0304
17 | ACTATTCA | -0.084
18 | AGGGCTCA | -0.23
19 | CGCCGCCA | 0.348
20 | CTCTAGAC | -0.146
21 | CCGCTACA | 0.262
22 | GGGTAATA | 0.143
23 | CGGCTCTA | 0.391

Row | Sequence | PBM E-score
24 | GTCCGCTA | 0.374
25 | AGTCTTAC | -0.185
26 | CCAGAAAA | -0.296
27 | CATCGACG | 0.0157
28 | AGTCGGAC | 0.398
29 | GCCGGACC | 0.281
30 | CTATGCGC | 0.116
31 | ACTACAGT | -0.24
32 | AATTCCCA | -0.261
33 | CCCTGGAG | -0.234
34 | ATCGCCAG | -0.0866
35 | AACATCGC | 0.0424
36 | CGATAACC | 0.16
37 | CGGGTTTA | 0.467
38 | ATAAACCA | -0.078
39 | TCACGCGA | -0.0286
40 | AATCACTA | -0.155
41 | CACTGCTC | -0.117
42 | AGTCCGCG | 0.339
43 | ACCCTAGG | -0.165
44 | ATATCACA | -0.0666
45 | GCACCCGA | 0.0572
46 | ATAAGTCG | 0.15

Row | Sequence | PBM E-score
47 | GGGACTCA | -0.0395
48 | TCGTGGAA | 0.00034
49 | AGCGCCGC | 0.41
50 | AGCGGGGC | 0.356
51 | CGACGGAA | 0.262
52 | ACCTCTAT | -0.163
53 | CTCCAGCC | -0.15
54 | AACGGGGG | 0.296
55 | AAAGCCCT | -0.125
56 | CAACTCCG | 0.342
57 | ACCCCTAC | -0.171
58 | AGTCTCCG | 0.264
59 | CCTGATCC | -0.125
60 | ACACGGCC | 0.116
61 | CACCGACG | 0.453
62 | CGGACGTA | 0.407
63 | CGTGTACA | -0.00441
64 | GATCCGGA | 0.227
65 | ATGAAACG | 0.067
66 | CGGGCTCA | 0.358
67 | CCACCGAG | 0.0738
68 | AAGCCCAT | -0.0309
69 | AAAACGCC | 0.368

Row | Sequence | PBM E-score
70 | ATTATCCC | 0.0778
71 | ACGGCACT | 0.427
72 | GTCGGAAC | 0.315
73 | ATAAGACG | -0.111
74 | GCGGTGGA | 0.177
75 | CTCAATCA | -0.00421
76 | CGGTGCCC | 0.27
77 | ACCACCCA | -0.217
78 | ACACTTAA | -0.117
79 | ACGGCGTA | 0.0801
80 | GGGCCGAA | 0.175
81 | AGTGCCGC | 0.381
82 | CAGTTCCG | 0.0961
83 | AACGCCAC | -0.0588
84 | AATGCCTG | -0.102
85 | ACGGGCAT | 0.363
86 | AGACCGAC | 0.385
87 | CCATCGCG | 0.195
88 | GAAGAATA | -0.123
89 | CGCCTGGA | -0.0581
90 | CGTGTTAC | -0.0374
91 | AGGGTGTA | -0.236
92 | CACCCCGC | 0.394

Row | Sequence | PBM E-score
93 | CGTTGTAA | -0.00989
94 | AAGTACCG | 0.441
95 | AGGTCCAC | -0.0841
96 | CGGCAATC | 0.185
97 | CGGTTTAA | 0.155
98 | GCCTCCTA | -0.0585
99 | AAGCACCT | -0.21
100 | TAGCAGCA | -0.233
101 | TACCCCGA | 0.407
102 | AACCGCGG | 0.347
103 | GAGCCGAC | 0.201
104 | GCGCTAGA | 0.112
105 | ATAAGTAC | 0.133
106 | TCGCCTCA | -0.162
107 | ATCGGACA | 0.332
108 | AGGTCCCA | -0.357
109 | GCTTTAAC | -0.0801
110 | AAACCCCA | 0.0234
111 | CTTGGGCA | -0.0874
112 | GACCGCTC | 0.267
113 | TCCAACAA | -0.129
114 | CGCACTTC | 0.0228
115 | AGTCGGTC | 0.259

Row | Sequence | PBM E-score
116 | GAGCAAGC | -0.168
117 | CGACGGTC | 0.315
118 | AGGCGTCA | -0.0617
119 | AACGGACC | 0.38
120 | ATGCCGTG | 0.144
121 | CACCGGAA | 0.293
122 | ACGGGGTC | 0.362
123 | CTAAGGCC | 0.262
124 | TCACCCGA | 0.089
125 | TCTAGTCA | -0.11
126 | ACTCCGCC | 0.384
127 | ATATGTCC | 0.406
128 | CCGACCGA | 0.314
129 | CCCCCAAG | -0.233
130 | CGCCAGGA | -0.17
131 | GGGCGCCC | 0.147
132 | CTGCCGTC | 0.121
133 | AATTCTCG | -0.186
134 | AGAGCAGA | -0.138
135 | AGTAGTTG | -0.0997
136 | ATACCAAT | -0.00644
137 | AACGCCAT | -0.106
138 | CGGTCCAA | 0.186

Row | Sequence | PBM E-score
139 | CCCGCGGC | 0.333
140 | AAGTTCTG | -0.231
141 | CAACCGTC | -0.0245
142 | AAACGAAC | -0.193
143 | AAACCTCT | 0.015
144 | CCCGACAC | 0.34
145 | CGGATTAA | 0.231
146 | ATGTGCTC | -0.151
147 | CCAGCAGC | -0.12
148 | AGACCGCG | 0.297
149 | CCTAACCC | 0.0781
150 | CAATGGCC | 0.0847
151 | CGGAGTGA | 0.391
152 | CACTGTCA | -0.352
153 | AGTTCCGG | 0.333
154 | AAAGGCCC | 0.274
155 | ATAATACG | 0.153
156 | GGCCGACA | 0.327
157 | TACCACGA | -0.267
158 | ACGTCGGA | 0.264
159 | CGTGCCGC | 0.249
160 | AGCGGTCA | 0.29
161 | CACTGTAG | -0.25

Row | Sequence | PBM E-score
162 | AACTGTGA | -0.19
163 | AACCGGCG | 0.313
164 | CTAACTCC | 0.288
165 | AAGCCCTG | -0.101
166 | AAAGTCTC | -0.145
167 | AAACTGAT | -0.104
168 | ACGGACAG | 0.00554
169 | AACGGGTA | 0.102
170 | AGCGGCAC | 0.355
171 | GAGTAGCC | -0.178
172 | ACACAGAG | -0.0564
173 | ACCGACCG | 0.346
174 | ACCCCAGC | -0.0864
175 | CAAGGCCG | 0.236
176 | GGTCGGCA | 0.375
177 | CTTGTGGC | -0.163
178 | GACCGTCC | 0.21
179 | ATATTCCC | 0.372
180 | AGCGCCGG | 0.376
181 | TAGCTGCA | -0.191
182 | CGCAGAAA | -0.114
183 | ATCCTATA | -0.0861
184 | GGGTTTAA | 0.398
